Most compounds without a hit are left out; they make up all but 21% or so of the library.
HCV inhibitor: blocks hepatitis C virus. Potency, µM (series often up to 41.8 µM), usual class: inhibitors. Huh7.5.1 HCVcc-Cre infection, luciferase reporter, 44 h. 340,000 compounds, 3.4% hits
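After 44 h co-culture of compound, cells and HCVcc-Cre (~0.5 moi), substrate is added for 15 min at room temperature and luciferase measured over 15 sec. Cells were seeded at 1,000/well and pre-cultured 4 h.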
Cycloheximide cs: affects cycloheximide protein synthesis inhibition readout, counter-screen; max response, %; 300,000 compounds, 12% hits; AID 2314; cell reporter, cycloheximide protein synthesis inhibition counterscreen; in the data active = max response mostly above about 13%, no sharp cut-off; inactive = mostly below about 14%; note: read at 38.3 µM for the half of the compounds with a filed dose
Pf growth 48h: inhibits P. falciparum growth in the first generation, 48 h | Potency, µM (top dose mostly 28.7 µM), actives largely listed as inhibitors | AID 504832 | P. falciparum luciferase growth in erythrocytes, 48 h | 310,000 compounds, 5.9% hits
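Growth was read as firefly luciferase luminescence after a 48 h, 37 C, 5% CO2 exposure of compounds to reporter-bearing P. falciparum cultures (0.1% parasitemia, 2% hematocrit final) in Albumax-supplemented RPMI 1640.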
Shiga inhibitor: Shiga toxin inhibition | inhibition, % at 38.7 µM | Vero cells, Shiga toxin protein synthesis inhibition reporter | 290,000 compounds, 9.2% hits; in the data active = inhibition mostly above about 28%, no sharp cut-off; inactive = mostly below about 43%
Pf growth 96h: P. falciparum growth inhibition at 96 hour, primary screen for plastid delayed-death inhibitors | P. falciparum luciferase reporter growth, 96 h | Potency, µM (doses to about 28.7 µM), hits mostly inhibitors | 320,000 compounds, 6.9% hits
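Delayed-death screen, second-generation endpoint: infected erythrocytes, 2% hematocrit, 0.05% parasitemia final; 96 hours at 37 C, 5% CO2; luciferase detection reagent; luminescence decrease equals reduced growth.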
HCMV inh: inhibitors of human cytomegalovirus | HFF cells, HCMV-luciferase reporter, 72 h; active compounds read low | activity change, negative = inhibition, % at 57.5 µM | 410,000 compounds, 4.5% hits | AID 1259415; in the data active = activity change below about -60%; inconclusive = no clear call, values can overlap the other calls; inactive = above about -39%
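Cell-based, HFFs, 1000 cells/well, 16 h 37C; cpds in DMSO + HCMV-luc, MOI 1 PFU/cell; 72 h 37C; OneGlo luminescence after 5 min RT; norm. to buffer vs Salinomycin 10uM.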
Hits are given with their value; - = inactive; ? = inconclusive; . = not tested or not shown; + = active, no number. Unless noted, calls come from the whole dose curve; as a rule, active = well fitted inhibition curve with a large enough effect; inconclusive = small, poorly fitted or top-dose-only effect, or another doubt; inactive = no such curve, though single readings can be large or run the other way.

SMILES | HCV inhibitor | Cycloheximide cs | Pf growth 48h | Shiga inhibitor | Pf growth 96h | HCMV inh
COc1ccc2[nH]c(=O)cc(C(=O)O)c2c1 | - | - | - | - | ? | -
Cc1ccc(C2N(C)c3ccccc3-c3nc4ccccc4n32)o1 (stereo not given) | ? | - | . | - | 3.7µM | -
CC(O)CNc1nc2sc3c(c2c(=O)n1CCc1ccccc1)CCCCC3 (stereo not given) | - | 17.7 | 11.7µM | - | - | -
O=C(NCc1ccc2c(c1)OCO2)C1CCCN1S(=O)(=O)c1ccc(Cl)cc1 (stereo not given) | - | - | - | - | - | -
COc1cc(SC)ccc1C(=O)Nc1nccs1 | ? | 28.3 | - | + | - | -
COc1ccc(C(=O)NNC(=O)CSc2nnc(C)n2C)cc1 | - | - | - | - | - | ?
COC(=O)c1c(-c2ccc(N(C)C)cc2)sc2ccc(OC)cc12 | ? | . | . | . | . | -
COc1ccc(-c2cnc(N)nc2-c2ccc(OCc3ccccc3)cc2O)cc1 | ? | - | ? | - | 15µM | -
Cc1ccccc1OCCC(=O)OCC(=O)Nc1ccc2[nH]c(=O)[nH]c2c1 | - | . | - | . | - | -
O=C(Cc1nnc(NC(=O)Nc2ccc(Cl)cc2)s1)NCc1ccccc1 | - | - | - | - | - | -
CCOc1ccc(NC(=S)N(CCN2CCOCC2)Cc2ccc3c(c2)CCCN3CC)cc1 | - | - | ? | - | ? | ?
CC(C)Oc1cccc(C(=O)N2CCCC2)c1 | - | - | - | - | - | -
CCN(CC)S(=O)(=O)c1ccc(Nc2cc(C)nc3ncnn23)cc1 | - | - | 15µM | - | ? | -
CCOc1cc([C@@H]2C[C@H]3CN(c4ccccc4)C(=O)[C@]34CCCN24)ccc1OC | ? | - | ? | - | - | -69
Cc1ccccc1OCc1csc(N)n1 | - | 16 | - | - | - | -
COC(=O)c1ccc(CSc2nnc(C)s2)cc1 | - | 38 | - | 67 | - | -
O=C(NCCc1ccccc1Cl)[C@@H]1CCCN1C(=O)[C@@H](NS(=O)(=O)c1ccc(F)cc1F)C1CCCCC1 | . | . | . | . | . | -
CCSCc1nnc(SCC(=O)Nc2ccc(F)cc2)n1CC | - | - | - | - | 12µM | -
O=C(c1cccs1)N(Cc1ccc(Cl)cc1)C1CCS(=O)(=O)C1 (stereo not given) | - | - | ? | - | ? | -
COc1ccc(C(=O)/C=C/c2ccc(F)cc2)c(OC(=O)c2ccc([N+](=O)[O-])cc2)c1 | ? | 22.9 | - | - | - | -
O=c1c2[nH]c3cccc(Cl)c3c2ncn1CCN1CCCCC1 | - | - | - | - | - | -
COc1ccc(C(=O)N(c2c(C)cccc2C)C(COC(C)=O)COC(C)=O)cc1 | . | . | . | . | . | -
O=C(O)CCCCCN1C(=O)/C(=C\c2ccncc2)SC1=S | - | - | ? | - | - | -99
CC(=O)c1cccc(CN2CCCCC2C(=O)Nc2ccc(Oc3ccccc3)nc2)c1 (stereo not given) | ? | - | ? | - | - | -
Cc1nn(-c2ccccc2)c(Cl)c1/C=N/NC(=O)c1ccco1 | - | 52 | - | 104 | ? | -
SMILES | HCV inhibitor | Cycloheximide cs | Pf growth 48h | Shiga inhibitor | Pf growth 96h | HCMV inh
COc1ccc2c(c1)-c1nc(NC(=O)c3cc(OC)c(OC)c(OC)c3)sc1CC2 | . | . | . | . | . | -
Cc1ccc(-c2c(C)cc3oc(=O)cc(-c4ccccc4)c3c2C)cc1 | - | - | . | - | . | -
CCCCNC(=O)C(CC)(ONc1ccccc1C(F)(F)F)c1ccccc1OC (stereo not given) | - | . | 10µM | . | ? | -
Cc1ccc(NC(=O)C2CCCN(c3ncnc4c3nc3n4CCCCC3)C2)nc1 (stereo not given) | - | - | ? | - | - | ?
CCN(CC)CCNC(=O)c1ccc(NC(=O)c2cccc(S(=O)(=O)N3CCCCCC3)c2)cc1 | ? | . | . | . | . | -
N#C/C(=C\c1ccc(N2CCOCC2)o1)c1ccccc1 | 11.2µM | 33.6 | - | - | - | -
O=C(NCc1cccnc1)c1ccc(NC(=O)c2ccco2)cc1 | - | - | - | - | - | -
c1ccc(-c2noc(CN3CCN(c4ccccc4)CC3)n2)cc1 | - | - | . | - | 7.4µM | -
